# Data reported in PubChem BioAssay.
# Calls of active or inactive are those of the source. How the calls were made is not given here.
# Target: Pantothenate synthetase (Mycobacterium tuberculosis (strain ATCC 25618 / H37Rv)) (UniProt P9WIL5)
# Assay: Recombinant Mtb pantothenate synthetase (PanC) inhibitors, coupled enzyme, confirmatory (AID 375);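 further: 0% = full reaction with vehicle and 100% = no enzyme background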
# Conditions: coupled enzyme assay; at 10 µM, active compounds read high
# Chain of Pantothenate synthetase (Mycobacterium tuberculosis (strain ATCC 25618 / H37Rv)) (P9WIL5 whole entry, looked up): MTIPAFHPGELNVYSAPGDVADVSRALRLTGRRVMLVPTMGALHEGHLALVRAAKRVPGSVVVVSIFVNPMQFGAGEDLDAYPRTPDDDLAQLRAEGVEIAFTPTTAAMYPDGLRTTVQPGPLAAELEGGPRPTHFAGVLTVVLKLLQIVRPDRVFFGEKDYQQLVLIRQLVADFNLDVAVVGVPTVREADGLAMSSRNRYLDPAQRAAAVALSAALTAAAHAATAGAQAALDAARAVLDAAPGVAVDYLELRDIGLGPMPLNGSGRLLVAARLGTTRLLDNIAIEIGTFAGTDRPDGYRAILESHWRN
row,SMILES,inhibition
1,CCOC(=O)c1ccc(NC(=O)c2ccc(NS(C)(=O)=O)cc2)cc1,0% (inactive)
2,CN(C(=O)c1ccno1)c1nnc(-c2cnccn2)s1,2% (inactive)
3,CCN1CCN(Cc2nc3c(c(=O)[nH]c(=O)n3C)n2Cc2ccccc2Cl)CC1,2% (inactive)
4,COc1ccc(N2C(=O)C(Cl)=C(Nc3c(C)n(C)n(-c4ccccc4)c3=O)C2=O)cc1,5% (inactive)
5,CCOC(=O)c1c(C)[nH]c(C(=O)COC(=O)c2ccc(F)c(S(=O)(=O)N3CCOCC3)c2)c1C,4% (inactive)
6,COc1ccc(C(=O)Nn2c(C3CCC3)nc3ccccc3c2=O)c(OC)c1,0% (inactive)
7,O=C(Cn1cnc2c(cnn2-c2ccc(F)cc2)c1=O)N1CCN(c2ccccc2)CC1,0% (inactive)
8,CC1(C)Cc2noc(N)c2C(C)(C)N1OC(=O)c1cccs1,0% (inactive)
9,Cc1nc2c(-c3ccccc3)c(C)[nH]n2c(=O)c1Cl,0% (inactive)
10,O=C(NCCC1=CCCCC1)N[C@@H](Cc1ccccc1)C(=O)O,6% (inactive)
11,CNc1ccc(C(O)(C(F)(F)F)C(F)(F)F)cc1C(O)(C(F)(F)F)C(F)(F)F,0% (inactive)
12,CC(=O)Nc1cccc(NC(=O)CSc2nnnn2C(C)C)c1,5% (inactive)
13,CCCCn1c(=O)[nH]c(=O)c2c1nc(COc1ccc(C#N)cc1)n2CCC,4% (inactive)
14,Cc1ccc(NC(=O)CSc2nnc(Cc3cccn3C)n2-c2ccc(F)cc2)cc1,6% (inactive)
15,CC(C(=O)NCCCN1CCOCC1)n1cccc1C(=O)c1ccccc1 (stereo not given),0% (inactive)
16,CCOC(=O)c1cc2c(=O)n3ccccc3nc2n(CC(C)C)c1=NC(=O)c1ccco1,0% (inactive)
17,COc1ccc2c(c1)c(CC(=O)OCC(=O)O)c(C)n2C(=O)c1ccc(Cl)cc1,0% (inactive)
18,CCn1c(=N)n(CC(=O)C23CC4CC(CC(C4)C2)C3)c2ccccc21,0% (inactive)
19,CC(=O)Nc1c2c(nn1-c1ccc(C)cc1C)CSC2,0% (inactive)
20,CS(=O)(=O)N1CCc2cc(C(=O)N3CCCCC3)ccc21,2% (inactive)

row,SMILES,inhibition
1,O=S(=O)(NCc1ccco1)c1cccc2cccnc12,1% (inactive)
2,C=CCn1c(Br)nc2c1c(=O)[nH]c(=O)n2C,0% (inactive)
3,Cc1cc(C(=O)Nc2cccc(O)c2)c(C)o1,20% (inactive)
4,O=C(c1ccccc1F)N1CCN(Cc2cccc(Cl)c2)CC1,5% (inactive)
5,COc1ccc(S(=O)(=O)Cc2ccc(C(=O)N3CCN(c4ccccc4)CC3)o2)cc1,0% (inactive)
6,O=C1N(CCCCN2C(=O)C3(OCCO3)c3ccccc32)c2ccccc2C12OCCO2,0% (inactive)
7,Cc1ccc(-n2nnnc2SCC(=O)N2CCc3ccccc3C2)cc1,4% (inactive)
8,CCOc1cccc(OCCCCn2ccnc2)c1,0% (inactive)
9,COc1ccc(NC(=O)CSc2nnc(Cc3cccn3C)n2-c2ccc(F)cc2)cc1OC,0% (inactive)
10,O=C(NCCC1=CCCCC1)C1CCN(S(=O)(=O)c2cccc3nsnc23)CC1,10% (inactive)
11,CN1CCN(/C=N/c2sc3c(c2C#N)CCCCC3)CC1,4% (inactive)
12,Cc1ccc(OC(=O)CCc2c(C)nc3ncnn3c2C)cc1,0% (inactive)
13,COc1ccc(OC)c(Nc2cc(-c3ccccc3)nc(N)n2)c1,1% (inactive)
14,O=C(Nc1cccnc1)c1noc2c1CCCCC2,0% (inactive)
15,CCn1c(SCC(=O)c2ccc(C)cc2)nnc1-c1ccoc1C,2% (inactive)
16,O=C(O)C1CCCN1C(=O)Nc1ccc(F)cc1 (stereo not given),2% (inactive)
17,Clc1ccc2c(c1)C(N1CCNCC1)=Nc1ccccc1O2,8% (inactive)
18,O=C1OC2(c3ccccc3)C3CCCC2C13,3% (inactive)
19,CCOC(=O)Cn1c(CN2CCN(c3cccc(Cl)c3)CC2)nc2c1c(=O)[nH]c(=O)n2C,0% (inactive)
20,Cc1ccc2c(c1)-c1c(cnn1CC(=O)Nc1ccccc1N1CCN(C)CC1)CO2,0% (inactive)
